Molecules are shown by their SMILES. Among all 350,000 compounds or so, about 7,000 (2%) were called active. The list comes from a sample in which actives are over-represented; it also holds similar structures and randomly drawn compounds. A number with no mark means an inactive call. No stated cut-off is given here; in the data, active means activation above about 40%; inconclusive means no clear call, values can overlap the other calls; inactive means below that.

The assay can be described thus: raisers of Bmi1 knock-in reporter signal – mouse ES cells, Bmi1 luciferase knock-in, single point, esBAF inhibitor project, primary screen (AID 602393).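 Further: 0% = median of the plate's neutral control wells and 100% = double that signal; a rise in the Bmi1 reporter signal indicates esBAF inhibition.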 The note with it: 24 h, at 12.5 µM, hits give high values, 100% = twice the neutral-well signal.
On to `O=C(C[C@H]1CC[C@@H](NC(=O)Cc2cccnc2)[C@H](CO)O1)Nc1ccc(-c2ccccc2)cc1`, for which the reporter increase was -2.77%.

Consider `Cc1noc(C)c1-c1ccc(C(=O)NCc2ccncc2)c2occc12`, for which the reporter increase was 8.81%. For `C[C@H](CO)N1C[C@H](C)[C@@H](CN(C)C(=O)Nc2ccc3c(c2)OCO3)Oc2ccc(NS(=O)(=O)c3ccc(Cl)cc3)cc2CC1=O`, the reporter increase was -3.55%. `CNC[C@H]1OCCCC[C@@H](C)Oc2ccc(NC(=O)c3ccccc3)cc2C(=O)N([C@@H](C)CO)C[C@H]1C`: the reporter increase is 9.15%. In the case of `CCCc1nc(-c2cc3cc(C)ccc3[nH]c2=O)no1`, the reporter increase is -1.25%.

Turning to `C[C@@H]1CN([C@H](C)CO)C(=O)CCCn2nncc2CO[C@@H]1CN(C)Cc1ccc2c(c1)OCCN2C`, the reporter increase is -3.86%.

Turning to `COC(=O)c1ccc(OC(=O)c2cnccn2)cc1`, the reporter increase was 2.58%.

Regarding `O=C(Nc1ccc(Cl)c(Cl)c1)c1ccccc1NC(=O)C1CC=CCC1C(=O)O` (stereo not given), the reporter increase is 92.4% (active). As to `CC(Cc1cccs1)NC(=O)c1cccc(Cl)c1` (stereo not given), the reporter increase was 59.9% (active).

On to `Cc1ccccc1S(=O)(=O)NCC[C@@H]1CC[C@@H](NS(=O)(=O)c2ccccc2C)[C@@H](CO)O1`, for which the reporter increase was 2.87%.

Take `Cn1nc(-c2ccccc2)c2cc([N+](=O)[O-])ccc21`: the reporter increase was -3.5%. With `FC(F)(F)c1ccccc1Cc1c(-c2ccccc2)nc2c3ccccc3ccn12`, the reporter increase was 3.35%. As to `Cc1ccc(S(=O)(=O)Nc2ccc3c(c2)C(=O)N([C@H](C)CO)C[C@@H](C)[C@H](CN(C)S(=O)(=O)c2cccs2)OCCCC[C@@H](C)O3)cc1`, the reporter increase is 5.34%.

For the compound `COC(=O)C[C@H]1CC[C@@H](NC(=O)c2ccccc2)[C@@H](CO)O1`, the reporter increase is -2.05%. `Cc1nn(CCOc2ccccc2)c(=O)n1-c1ccccc1F`: the reporter increase was 49.4% (active).

As to `CO[C@H]1CN(C)C(=O)c2cc(NS(C)(=O)=O)ccc2OC[C@@H](C)N(C(=O)NC(C)C)C[C@@H]1C`, the reporter increase was -1.56%.

`CCOc1ccc2cc(C#N)c(SCC(=O)OC)nc2c1`: the reporter increase is 66.4% (active). The result for `O=C(CN1CCN(c2ccc(F)cc2)CC1)Nc1cccc(C(F)(F)F)c1` reads -10.4%. On to `O=C1C=C(c2ccc(Cl)cc2)C(=O)N1Nc1ccccc1`, for which the reporter increase was -0.361%. On to `CO[C@H]1CN(C)C(=O)c2cc(NS(=O)(=O)c3ccccc3C)ccc2OC[C@@H](C)NC[C@@H]1C`, for which the reporter increase was 1.69%. With `C[C@@H]1CN([C@H](C)CO)C(=O)c2cc(NC(=O)CCCN(C)C)ccc2O[C@@H](C)CCCCO[C@@H]1CN(C)Cc1ccncc1`, the reporter increase is 1.15%. Regarding `Cc1ccc(S(=O)(=O)Nc2ccc3c(c2)C(=O)N([C@@H](C)CO)C[C@H](C)[C@@H](CN(C)C(=O)Cc2ccccc2)OCCCC[C@H](C)O3)cc1`, the reporter increase is 0.836%.

For the origin of these results see PubChem BioAssay AID602393 (Broad Institute, 2012).
